Source: PubChem (National Center for Advancing Translational Sciences (NCATS))
An excerpt weighted towards active compounds, which were near 10% of everything screened.
LMNA splice mod = qHTS Assay for Modulators of Lamin A Splicing; Potency, µM (top dose mostly 46.1 µM), for the others: at the highest dose ratio change, negative = inhibition, usual class: inhibitors; HeLa LMNA splicing GFP/RFP minigene ratio, 48 h; hit rate 0.01% among 200,000; active means well fitted inhibition curve with a large enough effect in the signal ratio, with a control signal flat, not every such curve was filed as active; inconclusive means small, poorly fitted or top-dose-only effect, or effect the other way, or a change in a side signal; the % refers to the signal ratio; further: potency means the concentration at half of the fitted maximal effect
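S3 HeLa stable clones carrying a lamin A-EGFP splicing minigene plus DsRed2 were seeded at 600 cells/well in Opti-MEM with 2% FBS, pin-dosed and incubated 48 h at 37°C. Acumen cytometry (488 nm) gave the GFP/RFP total-intensity ratio.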
ALDH1A1 inh = qHTS Assay for Inhibitors of Aldehyde Dehydrogenase 1 (ALDH1A1); Purified ALDH1A1, NADH fluorescence, propionaldehyde substrate; Potency, µM (doses to about 75.3 µM), inactives show at the highest dose activity, negative = inhibition, actives largely listed as inhibitors; hit rate 7.3% among 220,000; Aldehyde dehydrogenase 1A1 (Homo sapiens), P00352;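 further: potency means the concentration at half of the fitted maximal effect; plate controls were no enzyme wells and a reference inhibitor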
Target sequence (P00352 whole entry, looked up): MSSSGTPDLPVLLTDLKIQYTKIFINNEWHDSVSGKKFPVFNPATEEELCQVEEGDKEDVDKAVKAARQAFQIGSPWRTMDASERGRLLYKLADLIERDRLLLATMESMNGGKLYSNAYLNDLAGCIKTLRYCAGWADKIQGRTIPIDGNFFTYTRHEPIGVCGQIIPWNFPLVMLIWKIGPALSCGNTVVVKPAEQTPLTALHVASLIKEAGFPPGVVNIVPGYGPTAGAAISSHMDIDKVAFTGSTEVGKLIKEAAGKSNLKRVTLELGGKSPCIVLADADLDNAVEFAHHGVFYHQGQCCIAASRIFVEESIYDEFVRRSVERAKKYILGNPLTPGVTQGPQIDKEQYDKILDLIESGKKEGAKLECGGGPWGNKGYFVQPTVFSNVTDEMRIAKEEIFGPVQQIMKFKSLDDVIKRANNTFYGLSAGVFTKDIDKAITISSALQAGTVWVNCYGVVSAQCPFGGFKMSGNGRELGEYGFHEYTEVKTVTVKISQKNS
HPGD inh = qHTS Assay for Inhibitors of HPGD (15-Hydroxyprostaglandin Dehydrogenase); Potency, µM, for inactives: at the highest dose activity change, negative = inhibition, hits mostly inhibitors; hit rate 4.3% among 150,000; purified HPGD, NADH fluorescence kinetic, PGE2 substrate; 15-hydroxyprostaglandin dehydrogenase [NAD(+)] (Homo sapiens), P15428; further: potency means the concentration at half of the fitted maximal effect
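NADH formation kinetics: reaction with 30 uM PGE2 and 1 mM NAD+ (final), 20 nM enzyme, Tris-HCl pH 8 with Tween 20, after 15 min compound preincubation at room temperature. Fluorescence change, last versus first of five reads.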
PNC inhibitor = High Content Assay for Compounds that inhibit the Assembly of the Perinucleolar Compartment; PC3M PTB-GFP, PNC prevalence imaging, 16 h; hits give low values; hit rate 3.1% among 140,000; activity change (PNC), negative = inhibition, % at 10 µM; AID 2417, 2010;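 active means readout at or below -70, meaning at least 70% loss of cells showing the perinucleolar compartment, a nuclear body marking cancer cells; inconclusive means readout between -30 and a set limit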;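 further: plate controls were DMSO wells for no effect and camptothecin positive control wells for full effect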
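Compounds are pinned in duplicate onto adhered PC3M cells stably expressing GFP-tagged PTB and incubated 16 h at 37 C. Cells are then fixed, nuclei stained with Hoechst, and PNC-positive cells counted.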
IMPase cell inh = qHTS Assay for Identifying the Cell-Membrane Permeable IMPase Inhibitors; Inositol monophosphatase 1 (Rattus norvegicus), P97697; CHO-M1 cells, IP1 accumulation, HTRF TR-FRET ratio; inhibition (IP1 accumulation), % at 46.1 µM; 120,000 tested, under 10 active; AID 901, 2007; active means well fitted curve in the direction sought with a large enough effect in the signal ratio, not every such curve was filed as active; inconclusive means small, poorly fitted or top-dose-only effect, or a change in a side signal; inactive means no such curve, though single readings can be large or run the other way; the % refers to the signal ratio;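 further: cells stimulated with carbachol in lithium chloride buffer; plate controls were DMSO basal wells for no effect and reference inhibitor wells for full effect; higher means more IMPase inhibition seen as more IP1 and lower FRET ratio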
Target sequence (P97697 whole entry, looked up): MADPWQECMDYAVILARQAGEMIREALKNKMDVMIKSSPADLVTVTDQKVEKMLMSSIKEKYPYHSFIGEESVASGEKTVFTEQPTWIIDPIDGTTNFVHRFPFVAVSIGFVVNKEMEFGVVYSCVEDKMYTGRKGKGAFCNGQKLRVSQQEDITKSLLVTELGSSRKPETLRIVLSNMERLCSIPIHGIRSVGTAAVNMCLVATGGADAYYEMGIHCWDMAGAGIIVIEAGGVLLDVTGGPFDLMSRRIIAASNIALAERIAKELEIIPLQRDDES
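Elevated IP1 in lysates lowers TR-FRET signal (665/620 ratio and 620 channel reported). Cells were CHO-M1, given carbachol (50 uM as added) plus 50mM LiCl, pH 7.4, 30 min, 37C; compounds titrated up to 46 uM; AC50 by Hill equation.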
KinaseGlo FLuc = Counterscreen for Luciferase (Kinase-Glo TM) Inhibition. Kinase-Glo luciferase, ATP luminescence, 8 min. Potency, µM (highest dose often 38.3 µM), inactives show at the highest dose activity change, negative = inhibition, most hits filed as inhibitors. hit rate 0.28% among 200,000. AID 1379, 2008; active means well fitted inhibition curve with a large enough effect; inconclusive means small, poorly fitted or top-dose-only effect; further: potency means the concentration at half of the fitted maximal effect; nearly all actives have a fitted effect of over 60% in size
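Luminescence was the read-out, taken after 8-minute incubation at ambient temperature. Luciferase turned over luciferin with 10 uM ATP in imidazole pH 7.2 buffer containing KCl, MgCl2, Tween 20 and BSA.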
* marks the source's active call; other numbers are inactive results; ? = inconclusive; . = not tested or not shown; [ ] = dose if it differs, or a comment. Unless noted, the call rests on the fitted dose curve; in most records, active means well fitted inhibition curve with a large enough effect (not every such curve was filed as active); inconclusive means small, poorly fitted or top-dose-only effect, or another doubt; inactive means no such curve, though single readings can be large or run the other way. Unless noted, on the % scale 0 is the no-effect control and ±100 the full control effect.

SMILES	LMNA splice mod	ALDH1A1 inh	HPGD inh	PNC inhibitor	IMPase cell inh	KinaseGlo FLuc
O=C(/C=C/c1ccco1)N1CCCC(c2ccccc2)C1 (stereo not given)	?	10µM*	.	.	.	-0.3%
O=C(NCc1ccc2c(c1)OCO2)c1cc(-c2ccccn2)nc2ccccc12	?	1.26µM*	.	.	.	-0.9%
Cc1ccc(S(=O)(=O)Nc2cccc(-c3cn4ccsc4n3)c2)cc1	?	15.8µM*	-3.2%	41.8	17.5	0.9%
CC1=CC(=O)OC1Cc1ccc2ccccc2n1 (stereo not given)	.	?	-28.9%	.	.	?
CC(SC#N)C(=O)C12CC3CC(CC(C3)C1)C2 (stereo not given)	.	8.91µM*	.	.	.	-1.6%
CN(C)c1ccc(/C=N\NC(=O)c2csnn2)cc1	-6.6%	1µM*	-17.3%	5.4	3.9	?
O=C(NCN1C(=O)C2C3C=CC(C3)C2C1=O)Nc1nccs1 (stereo not given)	-1.0%	?	-5.3%	-100.0*	-4.2	0.0%
Cc1occc1C(=O)N1CCN(C(c2ccccc2)c2ccccc2)CC1	-20.0%	?	-22.0%	-26.5	7.7	3.0%
CCC(c1nnnn1CCc1ccccc1)N1CCN(C(=O)c2ccco2)CC1 (stereo not given)	13.8%	?	-11.4%	-13.3	12.9	-0.8%
COc1cc(C)ccc1OCCSc1nnc(-c2ccc(C)cc2)o1	15.2%[46 µM]	.	.	.	.	.
O=Cc1cn(CC(=O)N2CCc3ccccc32)c2ccccc12	-21.8%[46 µM]	17.8µM*	.	.	.	2.2%
COc1ccc(/C=C/C(=O)N2CCCc3ccccc32)cc1	?	?	11.2µM*	?	.	-5.1%
CCOc1cccc(-c2nnc(SCC(=O)Nc3ccc(OC)c(OC)c3)n2N)c1	6.5%	-2.9%	-3.4%	-108.0*	0.1	10.1%
CCN(CC)c1ccc(C2C(C(=O)OC(C)C)C(=O)CC(C)(O)C2C(=O)OC(C)C)cc1 (stereo not given)	?	-0.8%	-5.0%	-113.4*	2.3	-3.8%
COc1ccc(CCNC(=O)CC2SC(=NCCc3ccccc3)NC2=O)cc1 (stereo not given)	-10.4%	28.2µM*	-8.3%	5.6	-7.2	-0.4%
CC(Oc1ccc(C(=O)c2ccccc2)cc1)C(=O)Nc1ccc(S(N)(=O)=O)cc1 (stereo not given)	?	10µM*	?	-12.8	.	-2.2%
O=C1N/C(=C/c2cccn2-c2ccccc2)C(=O)N1Cc1ccccc1F	-11.6%	?	-14.3%	45.6	.	-2.1%
Cc1ccc(C)c(Oc2nnnn2-c2ccccc2)c1	0.5%	-15.8%	-12.3%	?	-3.1	-2.0%
Cc1ccc(-c2nc(C)c(CCNS(=O)(=O)c3ccccc3F)s2)cc1	14.6%[46 µM]	.	.	.	.	.
COc1ccc(NC(=O)/C(=C\c2ccc(OS(=O)(=O)c3ccc(C)cc3)cc2)NC(=O)c2ccccc2)cc1	-0.3%	1µM*	-14.8%	9.4	5.1	-0.5%
CS(=O)(=O)N(CC(=O)NCc1ccccc1)Cc1ccc(Cl)cc1	10.5%	8.3%	-2.1%	10.1	-10.5	-1.8%
COc1ccc(Cn2ccnc2CO)cc1[N+](=O)[O-]	.	6.31µM*	.	.	.	-1.5%
Cc1sc2nc(-c3ccccc3)[nH]c(=O)c2c1-c1ccccc1	15.8%	?	?	71.0	.	-5.2%
CCOC(=O)C1CCCN(CC(=O)NC2=Nc3ccccc3N=C(C)C2c2ccccc2)C1 (stereo not given)	16.0%	4.47µM*	-5.8%	-27.8	14.5	-1.8%
CCOC(=O)c1cc(NC(=O)c2ccccc2)c(=O)n2c1oc1ccc(Cl)cc12	.	.	.	.	-4.5	.
SMILES	LMNA splice mod	ALDH1A1 inh	HPGD inh	PNC inhibitor	IMPase cell inh	KinaseGlo FLuc
CCOC(=O)c1c(-c2ccccc2)oc2ccc(NS(=O)(=O)c3ccc(C)cc3C)cc12	.	.	.	.	-10.9	.
CCCCCCN(C(=O)CCCCCN1C(=O)NC(C2CC2)C(C(=O)OCc2ccccc2)=C1C)C(C(=O)NCCCC)c1ccc(OCC(=O)OC)c(C(=O)OC)c1 (stereo not given)	.	12.6µM*	-17.0%	.	.	-3.2%
COC(=O)C/C=C\[C@@H](C)[C@@H](/C=N\O[C@@H](C)CN1CCCCc2nc(C)c(C)cc21)OC	.	5.1%[13.5 µM]	.	.	.	.
S=c1[nH]nc(-c2ccco2)n1/N=C/c1ccccc1Cl	-8.0%	10µM*	.	-19.6	-3.7	.
N#CC1(c2ccc(NC(=O)c3ccccc3)cc2)CCCC1	2.6%	4.47µM*	-24.1%	?	9.2	?
COC(=O)c1c(NC(=O)Cc2cccs2)sc(C(=O)N2CCCCC2)c1C	-1.6%	4.47µM*	15.8µM*	9.8	-17.0	0.1%
COC(=O)c1cccc(NC(=O)c2cnoc2C)c1	-5.8%	9.0%	-20.8%	-118.9*	5.0	-0.2%
O=S1(=O)[C@H]([C@H]2CC3c4ccccc4C2c2ccccc23)[C@@H](N2CCCCC2)[C@@H]1c1ccccc1	.	7.6%[13.5 µM]	-12.2%	.	.	-9.0%[7.66 µM]
NC(N)=Nc1nc(CSCC/C(N)=N\S(N)(=O)=O)cs1	.	-3.3%	-7.6%	.	.	-2.0%
O=[N+]([O-])c1ccc(Sc2nnnn2-c2ccccc2)nc1	.	22.4µM*	.	.	.	7.7%
COc1cc(-c2nc3n(n2)C(c2ccc(F)cc2)C(C(N)=O)=C(C)N3)cc(OC)c1OC (stereo not given)	.	.	.	.	2.2	.
CCCc1[nH]nc2c1C(c1ccccc1OCC)C(C#N)=C(N)O2 (stereo not given)	13.1%	-1.1%	-10.1%	?	8.5	-0.6%
COc1ccc(NC(=O)CCN2C(=O)c3ccc([N+](=O)[O-])cc3C2=O)c(OC)c1	12.3%	20µM*	-16.8%	42.7	.	-3.4%
Cc1cc(C)nc(NC=C2C(=O)OC(C)(C)OC2=O)n1	.	3.98µM*	.	.	.	.
COc1ccc(NC(=O)N2CCC3(CC2)CCN(C(=O)c2cccc(F)c2)CC3)cc1	.	-6.3%	-0.1%	.	.	-4.3%
Cc1ccc(/C=C/C(=O)N2CCCC(C(N)=O)C2)o1 (stereo not given)	.	14.1µM*	.	.	.	.
Cc1csc(NC(=O)c2ccc(N3CCCC3=O)cc2)n1	0.9%[46 µM]	?	.	.	.	12.6µM*
CCN(CC)S(=O)(=O)c1ccc(N=NC2=C(O)CC(C)(C)CC2=O)cc1	?	2.51µM*	-13.4%	38.1	.	-3.0%
COc1ccc(CCNc2nc(SCc3ccccc3F)nc3ccccc23)cc1OC	-3.2%[46 µM]	.	.	.	.	.
O=C(CCNS(=O)(=O)c1ccc2c(c1)CCCC(=O)N2)NCc1ccc(Cl)cc1	0.2%[46 µM]	.	.	.	.	.
